# The panel holds about 83,000 compounds, 20% with a hit somewhere; the sample as a whole holds those more often.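 Treatment: one concentration, 48 hours, 96-well format. Scoring: percent growth, with anything below 10 considered active.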 Activity calls are given as the source filed them.
# Tested on: HOP-92 NSCLC
# Test: NCI-60 one-dose screen, 48 h (100 = growth as untreated, 0 = no growth, -100 = all killed)
# Settings: 10 µM unless noted
# Method: Growth inhibition of the HOP-92 human Non-Small Cell Lung tumor cell line is measured as a screen for anti-cancer activity. Cells are grown in 96 well plates and exposed to the test compound for 48 hours. Compounds are tested at a single concentration, which is 10^-5 M for most compounds. The reported endpoint is percent growth (GI% or GIPRCNT), where numbers from 0 - 100% represent growth inhibition, and numbers from -100% - 0 represent cell death. For example, a value of 40 represents 60% growth inhibition. A value of 0 means no net growth occurred over the course of the experiment. A value of -40 indicates 40% of cells at the beginning of the experiment died by the end of the experiment. A value of -100 means all cells are dead at the end of the experiment.
# NCI-60 Human Tumor Cell Lines Screen was performed using the standard one-dose NCI protocol, which is described in more detail at https://dtp.cancer.gov/discovery_development/nci-60/default.htm.
# Compounds with GIPRCNT values below 10 were considered active. Activity score was based on GIPRCNT using the following formula: […]
# Score is 0 for GIPRCNT values of 100 or above, 50 for GIPRCNT values of 0, and 100 for GIPRCNT values of -100.
row,SMILES,growth
1,CC(C(=O)O)N1C(N)=NNC1c1ccccc1O (stereo not given),77.7% (inactive)
2,O=C(NCCNc1nccc(-c2c(-c3cccc(O)c3)nc3sccn23)n1)c1ccccc1O,59.9% (inactive)
3,C=C1C(=O)O[C@H]2[C@H]1CC/C(C(=O)NCCOCCOCC(=O)Nc1ccc(OC)c(C(N)=O)c1O)=C\CC[C@@]1(C)O[C@@H]21,92.5% (inactive)
4,O=C(Nc1ccc(-n2ccc3c(NC(=O)c4ccccc4)ncnc32)cc1)Nc1ccc(Cl)c(Cl)c1,-9.63% (active)
5,Fc1cccc(F)c1C#Cc1ccc2cccnc2c1,82.4% (inactive)
6,O=C1OC(c2ccc(-c3ccccc3)cc2)=C/C1=C/C=C/c1ccccc1,68.7% (inactive)
7,O=S(=O)(O)c1ccc(F)cc1,116% (inactive)
8,Nc1nccc2c1ccn2-c1cccc(NC(=O)c2ccc(N3CCOCC3)c(C(F)(F)F)c2)c1,-6.29% (active)
9,CN(C)CCCOc1c(Br)cc(/C=C/C(=O)N(C)CCc2cc(Br)c(OCCCN(C)C)c(Br)c2)cc1Br,48.7% (inactive)
10,O=C(Nc1ccc(-n2ccc3c(NC(=O)c4ccccc4)nccc32)cc1)Nc1ccc(Cl)c(Cl)c1,-6.97% (active)
11,OCc1cnccc1NC12CC3CC(CC(C3)C1)C2,86.2% (inactive)
12,CC(=O)N1N=C2N(Cc3ccccc3)C(=O)c3c(sc4c3CCCC4)N2C1c1cn(-c2ccccc2)nc1-c1ccc(Cl)cc1 (stereo not given),81% (inactive)
13,CCC(C)Nc1ccc(N)cc1 (stereo not given),-24.5% (active)
14,O=c1c(-c2ccc3c(c2)OCO3)coc2c(CO)c(O)ccc12,-21.6% (active)
15,COc1cc(C(=O)N2CCN(C(=O)c3cc(OC)c(OCc4ccccc4)cc3N)CC2)c(N)cc1OCc1ccccc1,86.1% (inactive)
16,C=C1C(=O)O[C@H]2[C@H]1CC/C(COC(=O)c1ccc(C#N)cc1)=C\CC[C@@]1(C)O[C@@H]21,-35.8% (active)
17,C=C1C(=O)O[C@H]2[C@H]1CC/C(CNC(=O)/C1=C/CC[C@@]3(C)O[C@H]3[C@H]3OC(=O)C(=C)[C@@H]3CC1)=C\CC[C@@]1(C)O[C@@H]21,84.5% (inactive)
18,Nc1ncc(-c2ccc3ncnc(Nc4ccc(F)c(Cl)c4)c3c2)cn1,31.9% (inactive)
19,Cc1cn(C2CC(N=[N+]=[N-])C(COP(=O)(O)OP(=O)(O)OP(=O)(O)O)O2)c(=O)[nH]c1=O (stereo not given),50.9% (inactive)
20,COC(OC)C1(c2ccccc2)NC(=O)NC1=O (stereo not given),104% (inactive)

row,SMILES,growth
1,O=C1C(Cl)=C(Nc2cccc3cc4ccccc4nc23)C(=O)c2ccccc21,74.9% (inactive)
2,Nc1nc(-c2cc3c(cc2Cl)NC(=O)/C3=C/c2ccccc2)cs1,81.2% (inactive)
3,CN1CCN(Cn2nc(-c3cc(Cl)cc(Cl)c3Cl)n(/N=C/c3ccc(Cl)cc3)c2=S)CC1,43.7% (inactive)
4,C[C@]12CC[C@@H]3c4ccc(O)c(N)c4CC[C@H]3[C@@H]1CC[C@@H]2O,140% (inactive)
5,Nc1ncnc2c1c(-c1ccc(Oc3ccccc3)cc1)nn2C[C@H]1SSC[C@@H]1O,-2.99% (active)
6,O=C(CSc1nnc(-c2ccc(Cl)cc2)o1)Nc1ccc(C(=O)/C=C/c2ccccc2)cc1,106% (inactive)
7,COc1cc(Br)c(-c2nc(-c3ccccc3)c(-c3ccccc3)n2Cc2ccccc2)cc1OC,45.7% (inactive)
8,CC(Cl)(CCl)CS(=O)(=O)c1ccc(Cl)cc1 (stereo not given),90% (inactive)
9,COc1ccc(-c2cc3ccc(N(C)C)cc3nc2N)c(F)c1,19% (inactive)
10,C=C1C(=O)O[C@H]2[C@H]1CC/C(COC(=O)CCCC(=O)OC/C1=C/CC[C@@]3(C)O[C@H]3[C@H]3OC(=O)C(=C)[C@@H]3CC1)=C\CC[C@@]1(C)O[C@@H]21,-43% (active)
11,O=C(Nc1ccc(-n2ccc3c(NC(=O)c4ccccc4)ncnc32)cc1)Nc1ccc(Cl)c(C(F)(F)F)c1,-8.52% (active)
12,Cc1nc(-c2ccc(Cl)cc2)ccc1NC(=O)Nc1cccc(C(F)(F)F)c1,96.4% (inactive)
13,NC(=S)NNC1CCCCC1,88.7% (inactive)
14,O=C(O)c1cn(C2CC2)c2cc(N3CCN(C(=O)CSc4nc(NS(=O)(=O)c5ccccc5)cc(=O)[nH]4)CC3)c(F)cc2c1=O,106% (inactive)
15,O=c1c2ccccc2sc2c(NCCN3CCOCC3)nc3ccccc3c12,24.8% (inactive)
16,CCC1(C(N)=O)CC2C=CC1CC2 (stereo not given),94.1% (inactive)
17,COc1ccccc1N1CCN(CCCOc2ccc(OCCCN3CCN(c4ccccc4OC)CC3)c(C(=O)c3cc(OC)c(OC)c(OC)c3)c2)CC1,94.2% (inactive)
18,Oc1ccccc1/C=N/c1ccccn1,76.9% (inactive)
19,C=C1C(=O)O[C@H]2[C@H]1CC/C(C(=O)Nc1ccc(OC)c(C(N)=O)c1O)=C\CC[C@@]1(C)O[C@@H]21,26.4% (inactive)
20,COc1ccc(Cl)cc1NC(=O)c1cc2c(n1C)-c1nc(NC(=O)C(C)C)sc1CC2,91% (inactive)

# — PubChem BioAssay (NCI)
